According to PubChem BioAssay (NCI):
This is part of a sample that, as a whole, favours compounds with a hit. Of some 79,000 tested, about 15% had one in any assay. Calls of active or inactive are those of the source. Cut-off read from the data, not from the text of the source: active = growth inhibition above about 70%; inactive = the rest.

Experiments:
[1] = NCI Yeast Anticancer Drug Screen. Data for the rad50 strain (AID 155);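 note: 0% = growth of vehicle-only cultures of the same strain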; settings: S. cerevisiae rad50 strain growth inhibition; at 50.0 µM; active compounds read high
In short: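 Compounds were tested on a yeast strain with an engineered DNA damage repair alteration; the reported value is growth inhibition normalised to vehicle treatment.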

[2] = NCI Yeast Anticancer Drug Screen. Data for the mec2-1 strain (AID 157); settings: S. cerevisiae mec2-1 strain, at 50.0 µM, active compounds read high
In short: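 Compounds were applied to mec2-1 yeast cells. Their growth was then compared with that of vehicle-treated cultures to give growth inhibition.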

[3] = NCI Yeast Anticancer Drug Screen. Data for the sgs1 mgt1 strain (AID 161);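 note: 0% = growth of cultures given vehicle only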; settings: S. cerevisiae sgs1 mgt1 strain, at 50.0 µM, active compounds read high
In short: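 Compounds are added to genetically altered yeast, and growth is compared with cultures given vehicle alone to give percent inhibition.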

[4] = NCI Yeast Anticancer Drug Screen. Data for the cln2 rad14 strain (AID 165);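 note: 0% = growth equal to vehicle treated cultures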; settings: S. cerevisiae cln2 rad14 strain, at 50.0 µM, active compounds read high
In short: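 Strain: cln2 rad14 yeast, altered in cell cycle control and DNA damage repair. Read-out: growth inhibition vs vehicle.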

[5] = NCI Yeast Anticancer Drug Screen. Data for the bub3 strain (AID 167); settings: S. cerevisiae bub3 mutant strain, at 50.0 µM, active compounds read high
In short: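 Growth of a checkpoint-deficient yeast mutant is measured after compound exposure. Values represent inhibition relative to vehicle.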

[6] = NCI Yeast Anticancer Drug Screen. Data for the mlh1 rad18 strain (AID 175); settings: S. cerevisiae mlh1 rad18 strain growth inhibition; at 50.0 µM; active compounds read high
In short: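 A repair-deficient yeast strain is exposed to test compound, and growth is scored relative to vehicle-treated controls.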

Measured: growth inhibition

C/C(=C\c1ccccc1)C(=O)c1c(C)cc(C)cc1C
inactive: [1] 26.9% | [2] -2.9% | [3] 11.1% | [4] -0.2% | [5] -5.45% | [6] -11.8%

CC1=C(C(=O)CC(=O)C(=O)Nc2ccc(C)cc2C)Sc2ccccc2N1
inactive: [1] -1.55% | [2] -20.9% | [3] -33% | [4] -9.8% | [5] 6.2% | [6] 24.6%

NC(=S)N1CCCC1
inactive: [1] -2.2% | [2] -22.1% | [3] 3.05% | [4] 7% | [5] 17.6% | [6] 19.3%

CCOC(=O)[C@H](Cc1ccccc1)NC(=O)c1nc[nH]c1[N+](=O)[O-]
inactive: [1] -10.1% | [2] -9.25% | [3] -31.1% | [4] 5.6% | [5] 1.2% | [6] -34%

COc1ccc(CCNC(=S)/N=C\C2=C(O)c3ccccc3C2=O)cc1OC
inactive: [1] -26.1% | [2] -51.9% | [3] -17.5% | [4] 4.65% | [5] -5.05% | [6] -19.3%

CN(C)C(=O)/N=C1\SC(=Nc2ccccc2)C(=Nc2ccccc2)N1c1ccc([N+](=O)[O-])cc1
inactive: [1] -1.65% | [2] 5.5% | [3] -1.7% | [4] 27.2% | [5] 16.4% | [6] -12.3%

COc1ccc2c(=O)c(S)coc2c1
inactive: [1] 35.8% | [2] 36.5% | [3] 22.3% | [4] 9% | [5] -1.15% | [6] 41%

Clc1ccc(-c2csc3nc(-c4cccs4)nn23)cc1
inactive: [1] -0.05% | [2] -16.6% | [3] 16.6% | [4] 1.65% | [5] -6.95% | [6] -5.3%

O=C1OC(=Nc2ccccc2Cl)c2ccccc21
inactive: [1] -21.6% | [2] -21.5% | [3] -5.05% | [4] -9.1% | [5] 14.5% | [6] 18.3%

Nc1c(F)c(F)cc(F)c1[N+](=O)[O-]
inactive: [1] 2.6% | [2] -2.7% | [3] 2.55% | [4] 7.6% | [5] 9.6% | [6] 4.35%

CCOC(=O)c1ccc(NC(=O)Oc2ccc(SC)cc2)cc1
inactive: [1] 8.2% | [2] -5.25% | [3] 0.4% | [4] 8.95% | [5] 23.4% | [6] 6.9%

COC(C)CCOC(=O)c1ccccc1C (stereo not given)
inactive: [1] 10% | [2] -6.1% | [3] 0.8% | [4] -21.8% | [5] 24.9% | [6] 3.2%

CC1(C)CCCC/C1=N\NC(N)=O
inactive: [1] -12.6% | [2] -20.4% | [3] -8% | [4] -6.15% | [5] -9.6% | [6] -14.8%

CN1CCc2c1nc(-c1ccccc1)c1c2N(C)CC1
inactive: [1] 2.2% | [2] -11% | [3] -6.4% | [4] 9.65% | [5] -18.2% | [6] -1.5%

COc1ccc2nc(N/N=C/C(C)=N/Nc3cc(C)c4cc(OC)ccc4n3)cc(C)c2c1
inactive: [1] -3% | [2] 4.8% | [3] -2% | [4] 3.4% | [5] 0.15% | [6] -23.2%

COc1ccc2c(c1)nc1n2C(N)=Nc2ccccc2S1
inactive: [1] 44.5% | [2] 23.8% | [3] 36.2% | [4] 19.9% | [5] 58% | [6] 36.5%

Cc1n(CC(=O)c2ccccc2)nc2sc(N)n[n+]12
inactive: [1] -50% | [2] -23.9% | [3] -68% | [4] -18.2% | [5] -14.8% | [6] -20.9%

COC(=O)C1=C(C(=O)OC)C(=Nc2ccccc2)c2ccccc2C1=O
inactive: [1] 46.8% | [2] 35.3% | [4] 8.2% | [5] 51.4%
active: [3] 74.2% | [6] 90.6%

CC(O)CN1CCN(CN(CC(C)O)CC(C)O)CC1 (stereo not given)
inactive: [1] 0.55% | [2] 7.25% | [3] 10.7% | [4] -2.65% | [5] 9% | [6] -16.4%

CCCCCCCCCCCCCCCCCCSc1ccc2ccccc2c1
inactive: [1] 37.5% | [2] -10.5% | [3] 20.4% | [4] -14.1% | [5] 0.6% | [6] -5.7%

CC(C)OC(=O)Oc1ccccc1Cl
inactive: [1] -18.5% | [2] -21.1% | [3] -13.6% | [4] -6.9% | [5] -3.35% | [6] -22.4%

O=C(O)CCC(NC(=O)CCC(NC(=O)OCc1ccccc1)C(=O)OCc1ccccc1)C(=O)OCc1ccccc1 (stereo not given)
inactive: [1] -13.1% | [2] -31.5% | [3] -10.6% | [4] 9.2% | [5] 5.4% | [6] -10.8%

CC(C)C1CC(O)C(C)C(C(C)C)C1 (stereo not given)
inactive: [1] 4.05% | [2] -17.5% | [3] -12.9% | [4] -28.2% | [5] -1.65% | [6] -20.6%

C1CC2N=NC1C21CC1.[Cl][Cu][Cl]
inactive: [1] 1.2% | [2] 1.7% | [3] -3.75% | [4] -8.15% | [5] 8.7% | [6] -10%

Cc1ccc(S(=O)(=O)NCCCN(CCCNS(=O)(=O)c2ccc(C)cc2)S(=O)(=O)c2ccc(C)cc2)cc1
inactive: [1] -8.25% | [2] -10.8% | [3] -5.1% | [4] -70.5% | [5] -19.4% | [6] -12.2%

O=C1c2ccccc2C(=O)N1Cc1ccccc1-c1c2nc(c(-c3ccccc3CN3C(=O)c4ccccc4C3=O)c3ccc([nH]3)c(-c3ccccc3CN3C(=O)c4ccccc4C3=O)c3nc(c(-c4ccccc4CN4C(=O)c5ccccc5C4=O)c4ccc1[nH]4)C=C3)C=C2
inactive: [1] 11.8% | [2] -1.55% | [3] -0.8% | [4] -3.4% | [5] 13.6% | [6] -14%

CCOC(=O)C(Cc1ccc(Cl)cc1)(Cc1ccc(Cl)cc1)C(=O)OCC
inactive: [1] 0.75% | [2] -30.4% | [3] -18% | [4] 6.15% | [5] -15.8% | [6] -10.7%

CCOc1ccc2c(N=[N+]=[N-])cc(C)nc2c1
inactive: [1] -46.1% | [2] -11.2% | [3] -18.2% | [4] -67.8% | [5] 5.3% | [6] 5.45%

O=C(Nc1ccccc1)OC1OC(COC(=O)c2ccccc2)C(OC(=O)c2ccccc2)C1OS(=O)(=O)c1ccc([N+](=O)[O-])cc1 (stereo not given)
inactive: [1] -18.1% | [2] 0.15% | [3] -18.2% | [4] -25.6% | [5] -13.1% | [6] -15.8%

CCOC(=O)C1(C)CCC(C(C(=O)O)C(=O)O)CC1=O (stereo not given)
inactive: [1] -10.5% | [2] 9.95% | [3] 13.7% | [4] 20.2% | [5] 21.4% | [6] -12.5%

COc1cc([N+](=O)[O-])c2nccc(C)c2c1
inactive: [1] 13.1% | [2] 6.1% | [3] -0.6% | [4] -5.05% | [5] -5.1% | [6] 18.6%

CC(=O)OCC(OC(C)=O)C(OC(C)=O)C(OC(C)=O)c1cnn(-c2ccccc2)n1 (stereo not given)
inactive: [1] 4.05% | [2] 12.7% | [3] -20% | [4] -22.8% | [5] 5.6% | [6] 6%

CN(C(=O)CCC1OCCO1)c1cc([N+](=O)[O-])ccc1OCc1ccccc1
inactive: [1] 22.1% | [2] -1.05% | [3] 1.5% | [4] 9.8% | [5] 2% | [6] 15.2%

CN(C)c1ccc(/C=C/c2nc3ccc(Cl)cc3[nH]2)cc1
inactive: [1] -5.55% | [2] 0.1% | [3] -1.9% | [4] 5.75% | [5] -8.2% | [6] -14.1%

CCCCOC(=O)c1ccc(NC(=O)Nc2c(C)cccc2C)cc1
inactive: [1] -0.65% | [2] -4.4% | [3] 27.3% | [4] -6.2% | [5] 30.9% | [6] 25%

CC(NC(=O)C(N)CC(=O)O)NC(=O)N(C)C(C)(C)C (stereo not given)
inactive: [1] -8.5% | [2] 1.75% | [3] 2.1% | [4] 2.65% | [5] 25.4% | [6] -44.2%

CC(C)SCCO
inactive: [1] -2.55% | [2] 10.2% | [3] 7.6% | [4] -9.65% | [5] -26.6% | [6] -13.4%

O=C(O)c1ccccc1Oc1ccc([N+](=O)[O-])cc1[N+](=O)[O-]
inactive: [1] 4.3% | [2] 16.8% | [3] 32% | [4] -82% | [5] 26.8% | [6] 20.1%

COc1ccc(C2C/C(=N/O)c3ccccc3O2)cc1 (stereo not given)
inactive: [1] 16.6% | [2] -7.85% | [3] 5.85% | [4] -93.6% | [5] -7.75% | [6] 10.1%

Cc1ccc(NC(=O)/C(Cc2nc3ccc([N+](=O)[O-])cc3[nH]c2=O)=N\NC(=O)C[n+]2ccccc2)c(C)c1
inactive: [1] -7.5% | [2] -9.25% | [3] -4.3% | [4] 14.9% | [5] 15.3% | [6] -7.65%
